# Laboratory results: PubChem BioAssay (Tox21)
# Inconclusive results are not listed. The source made the active and inactive calls. Calls follow the shape of the dose curve; as a rule, active = well fitted cell-killing curve with a large enough effect in the repeat runs; inconclusive = weak or mixed curves, or effect the other way; inactive = flat fitted curve, though single readings scatter.
# Assay: qHTS RealTime-Glo MT Cell Viability Assay in HEK293 cells - 32 hour (AID 1224868); also: nearly all actives have a fitted effect of over 50% in size; as to activity change, negative = cytotoxic: top concentration of the series differs between compounds
# Conditions: RealTime-Glo luminescence; series mostly up to 76.8 µM; activity change, negative = cytotoxic: at the top concentration
# Description: National Center for Advancing Translational Sciences [NCATS]
# NIH Chemical Genomics Center [NCGC]
# U.S. Environmental Protection Agency [EPA]
# National Institutes of Environmental Health Sciences [NIEHS]
# National Toxicology Program [NTP]
# U.S. Food and Drug Administration [FDA]
# Measure of cell viability is critical in the cell-base assay. Analysis of cell viability is necessary for the characterization of cell responses to cytotoxic drugs and environmental stress. A RealTime-Glo MT Cell Viability Assay to monitor cell viability in real time of continues cell culture during 40 hours of compound treatment was used to screen Tox21 10K library compounds in Hek293 cells. The RealTime-Glo MT Cell Viability Assay is a nonlytic, homogeneous, bioluminescent method to measure cell viability in real time using a simple, plate-based method. The assay involves adding NanoLuc luciferase and a cell-permeant prosubstrate to cells in culture. Viable cells reduce the proprietary prosubstrate to generate a substrate for NanoLuc luciferase. This substrate diffuses from cells into the surrounding culture medium, where it is rapidly used by the NanoLuc Enzyme to produce a luminescent signal. The signal correlates with the number of viable cells, making the assay well suited for cytotoxicity studies.
# Tox21 Assay Protocol Summary:
# The mixture of Hek293 cell suspension and reagents were dispensed at 600cells/6 ul/well in 1536-well tissue culture treated black solid bottom plates using a Multidrop dispenser. After the assay plates were incubated at a 37 C/5% CO2 incubator for 5 hours, 23 nL of compounds dissolved in DMSO, positive and negative controls was transferred to the assay plate by a pintool work station. The plates were incubated at 37 C for 40 hours. The luminescence intensity were measured at 0h, 8h, 16h, 24h, 32h and 40h time points using ViewLux plate reader during compound treatment.
# % is scaled to controls: 0 for no effect and ±100 for the full control effect; potency is read from the fitted curve at half-maximal effect.
SMILES,"activity change, negative = cytotoxic",Potency
Oc1cn2c(n1)Nc1ccc(Cl)c(Cl)c1C2,9.1% [at 15.8 µM] (inactive),–
BrCc1cccc(Oc2ccccc2)c1,-5.58% (inactive),–
CC(=O)/C=C/C1C(C)=CCC(C)C1(C)C (stereo not given),-0.217% (inactive),–
COC(=O)CCCCCCCC(=O)OC,13.6% (inactive),–
COc1ccc(Br)c(C)c1,3.8% (inactive),–
NS(=O)(=O)c1cc2c(cc1Cl)CN(C1CCCCC1)C2=O,–,9.52 µM (active)
O=C(CCNNC(=O)c1ccncc1)NCc1ccccc1,3.39% [at 35.3 µM] (inactive),–
c1ccc2c(c1)ccc1c3ccccc3ccc21,6.04% [at 35.3 µM] (inactive),–
C=C(C)C(=O)OCc1ccccc1,-0.509% (inactive),–
CN(C)c1ccc(C=O)cc1,15.7% (inactive),–
Nc1ccc([N+](=O)[O-])c(N)c1,-7.82% (inactive),–
CCCC(=O)C(C)=O,-2.39% (inactive),–
COCCOCCOCCOCCO,11.2% (inactive),–
CC(C)CCCC(C)(C)O,-7.07% (inactive),–
CC(=O)Nc1ccc(S(=O)(=O)Cl)cc1,-4.7% (inactive),–
CN(C)C(=O)CNC(=O)Cc1ccccc1,7.28% [at 35.3 µM] (inactive),–
CC(=O)CCCCn1c(=O)c2c(ncn2C)n(C)c1=O,-1.02% [at 35.3 µM] (inactive),–
COc1cc2c(cc1OC)C(=O)CC2,-21.5% [at 35.3 µM] (inactive),–
C=CC(OCC)OCC,12% (inactive),–
CCOC(=O)CC(=O)c1ccccc1,0.704% (inactive),–

SMILES,"activity change, negative = cytotoxic",Potency
CC(=O)c1sc(C)nc1C,-25% (inactive),–
CC(N)C(=O)OC(C)(C)Cc1ccc(Cl)cc1 (stereo not given),-12.6% [at 35.3 µM] (inactive),–
C[Si](C)=O,1.65% [at 6.97 µM] (inactive),–
CCc1ccc(C=O)cc1,-0.382% (inactive),–
N[C@@H](CCC(=O)N[C@@H](CS)C(=O)NCC(=O)O)C(=O)O,7.09% [at 15.8 µM] (inactive),–
Cc1[nH]cnc1-c1ccc(Cl)cc1,-2.63% [at 35.3 µM] (inactive),–
CCCN1C[C@H](CSC)C[C@@H]2c3cccc4[nH]cc(c34)C[C@H]21,-0.68% [at 35.3 µM] (inactive),–
O=S(=O)(O)CCN1CCN(CCO)CC1,-1.22% (inactive),–
CCCCNC1CC(C)(C)NC(C)(C)C1,3.36% (inactive),–
CCCCCCCCCC(C)=O,9.87% (inactive),–
CN=C(NC#N)Nc1ccc(C2=NNC(=O)CC2C)cc1 (stereo not given),7% [at 35.3 µM] (inactive),–
CC(CC=O)CCCC(C)(C)O (stereo not given),0.063% (inactive),–
CC(C)CC(=O)O,8.57% (inactive),–
C=COCCOCCOCCOC=C,3.32% (inactive),–
O=P(O)(O)OP(=O)(O)O,7.62% (inactive),–
C[C@H](N)[C@H](O)c1cccc(O)c1,0.288% [at 35.3 µM] (inactive),–
CCOC(=O)c1ccc(OC(=O)CCCCCN=C(N)N)cc1,-16.6% [at 35.3 µM] (inactive),–
OCCN(CCO)c1cccc(Cl)c1,0.405% (inactive),–
O=C1c2ccccc2C(=O)N1CCl,0.578% (inactive),–
CCN(C)C(=O)Oc1cccc([C@H](C)N(C)C)c1,1.78% [at 35.3 µM] (inactive),–
